“And” between values parts separate entries of the source, which are not always exact repeats. Equal values may be shown once. Records with an inconclusive call do not appear. The source made the active and inactive calls. Unless noted, calls follow the shape of the dose curve; as a rule, active = well fitted curve in the direction sought with a large enough effect; inconclusive = small, poorly fitted or top-dose-only effect, or another doubt; inactive = no such curve, though single readings can be large; an effect the other way counts as inactive or inconclusive.

A short description of assay [1]: Cell Viability - BJ (AID 421; calls by dose curve;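 also: potency is read from the fitted curve at half-maximal effect; cells exposed to compound for 40 hours at 37 °C before readout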). The note with it: BJ fibroblast viability, qHTS. The gist of the method: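 Cytotoxicity in human BJ foreskin fibroblasts is scored as loss of cellular ATP after a 40-hour exposure, measured by luciferase luminescence. Controls are DMSO and 100 uM tamoxifen.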
(Quantitative high-throughput screening tests each substance at several concentrations.)

Assay [2] can be described thus: Cell Viability - Jurkat (AID 426;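 active = dose-dependent loss of cell ATP signal giving a full or clear fitted curve, ranked by lower potency value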;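 also: potency is read from the fitted curve at half-maximal effect; cells exposed to compound for 40 hours at 37 °C before ATP read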). The note with it: qHTS. The method, boiled down: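 Cytotoxicity was scored as loss of cellular ATP, measured by luciferase-based luminescence, in Jurkat clone E6-1 cells after 40 h compound treatment; tamoxifen and doxorubicin served as positive controls.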
A short description of assay [3]: Cell Viability - Hek293 (AID 427;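 active = compounds whose dose-response curve shows a full or clear partial loss of cell viability, called from curve shape rather than a numeric limit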;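 also: potency is read from the fitted curve at half-maximal effect; cells exposed to compound for 40 hours at 37 °C before reading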). The note with it: qHTS. The method, boiled down:
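qHTS, human embryonic kidney (adenovirus-transformed) cells; 40 hr cpd, 37 °C; CellTiter-Glo ATP luminescence. Norm: DMSO = 0, 100 uM tamoxifen = 100% inhibition. Hill-fit AC50.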

Assay [4] can be described thus: Cell Viability - HepG2 (AID 433; calls by dose curve; also: potency is read from the fitted curve at half-maximal effect). The note with it: qHTS. The method, boiled down:
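Cytotoxicity is scored as loss of intracellular ATP in HepG2 cells exposed to compounds for 40 h. Concentration-response curves, normalized to DMSO and 100 uM tamoxifen, give AC50 values.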

Assay [5] is described as follows: Cell Viability - MRC5 (AID 434; calls by dose curve;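 also: potency is read from the fitted curve at half-maximal effect; cells exposed to compound for 40 hours at 37 °C; potency reflects cytotoxicity seen as loss of intracellular ATP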). The note with it: MRC5 lung fibroblast viability, qHTS. The gist of the method: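 Decrease in intracellular ATP, quantified by luciferase light output, reflects compound toxicity toward MRC5 cells exposed for 40 hr in complete culture medium. Concentration-response curves, scaled between DMSO and 100 uM tamoxifen, gave AC50 values.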

Assay [6] in a line: Cell Viability - SK-N-SH (AID 435; calls by dose curve;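 also: potency is read from the fitted curve at half-maximal effect; compound exposure lasted 40 h at 37 °C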). The note with it: SK-N-SH neuroblastoma cell viability qHTS. The method, boiled down:
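Cells seeded at 1500 per well and incubated 5 hr at 37 °C. Compound added, then 40 hr at 37 °C. CellTiter-Glo added, 20 min at room temperature, luminescence read.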

Assay [7] deals with Mitogen-activated protein kinase 10 (Mus musculus) (UniProt Q61831). The assay is described as follows: JNK3 AlphaScreen Assay (AID 530; active = well fitted curve in either direction with a large enough effect, not every such curve was filed as active;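 also: kinase came from lysate of stimulated human HepG2 cells; % is scaled to controls: 0 for no effect and ±100 for the full control effect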). The note with it: JNK3 lysate, c-Jun phosphorylation; series mostly up to 57.1 µM. The gist of the method: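 Biotinylated GST-cJun(1-79) served as substrate for JNK3 in HepG2 lysates stimulated with IL-1beta and TNF-alpha. ATP was 10 uM final, pH 7.6. Ser73 phosphorylation was quantified by AlphaScreen (680 nm excitation).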

The nature of assay [8]: Cell Viability - NIH 3T3 (AID 541). Also: nearly all actives have a fitted effect of over 25% in size. Also: potency is read from the fitted curve at half-maximal effect.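 As to activity change, negative = cytotoxicity: plate controls were DMSO alone for no effect and tamoxifen positive control for full effect.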 The note with it: NIH 3T3 cell viability, qHTS; activity change, negative = cytotoxicity: at 92.2 µM (top of the series). The method, boiled down: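 In this cytotoxicity screen, acute toxicity is scored as an ATP drop measured by CellTiter-Glo in NIH 3T3 fibroblasts following a 40 hr, 37 °C incubation with compound.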
The nature of assay [9]: Cell Viability - H-4-II-E (AID 543). Also: nearly all actives have a fitted effect of over 35% in size. Also: potency is read from the fitted curve at half-maximal effect. The note with it: H-4-II-E rat hepatoma viability; series mostly up to 92.2 µM. The method, boiled down: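 AC50 from Hill-modelled qHTS concentration-response curves. H-4-II-E rat hepatoma cells in complete medium, 40 hr exposure at 37 °C, viability by CellTiter-Glo ATP luminescence.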
Assay [10] can be described thus: Cell Viability - Mesenchymal (AID 546).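 Also: cells exposed to compound for 40 hours before reading.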 Also: potency is read from the fitted curve at half-maximal effect. The note with it: mesenchymal cells viability, qHTS; activity change, negative = cytotoxicity: at 91.7 µM (top of the series). The method, boiled down: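 In this qHTS cytotoxicity format, glomerulus-derived human mesenchymal kidney cells received compound for 40 hr, then luciferase-based ATP quantitation. Concentration-response data were fitted with the Hill equation.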

Assay [11] can be described thus: Cellular Toxicity (caspase-3) HepG2 (AID 654).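 Also: cells exposed to compound for 16 hours before reading; 0% = DMSO alone and 100% = caspase signal from 100 µM tamoxifen.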 The note with it: HepG2 caspase-3 activation, luminescence, 0% = DMSO only, 100% = tamoxifen; series mostly up to 92.2 µM. The method, boiled down: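 Concentration-response AC50 values reflect caspase-3/7 induction in HepG2 cells after 16 hours of compound exposure, quantified by luminescence from liberated aminoluciferin and referenced to 100 uM tamoxifen as full stimulation.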

Assay [12] can be described thus: Cellular Toxicity (caspase-3) HUV-EC-C (AID 656). The note with it: HUV-EC-C cells, caspase-3 activation (apoptosis), vehicle = 0, 100 µM tamoxifen = 100%; series mostly up to 92.2 µM. The method, boiled down: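 Read-out: luminescence proportional to caspase 3/7 activity, measured 20 min after adding Caspase-Glo 3/7 reagent. Cells (HUV-EC-C) had received compound for 16 hr at 37°C. Increases relative to DMSO and 100 uM tamoxifen gave concentration-response AC50 values.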

Assay [13] is described as follows: Cellular Toxicity (caspase-3) BJ (AID 658). The note with it: BJ fibroblasts, luminescence, normalized: DMSO 0%, staurosporine 100%; series mostly up to 91.7 µM. The gist of the method: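 Plated BJ cells (1000/well) rested 5 hr, received compound for 16 hr at 37 °C, then Caspase-Glo 3/7 reagent for 1 hr at room temperature before luminescence reading.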
The nature of assay [14]: Cellular Toxicity (caspase-3) MRC-5 (AID 659). The note with it: MRC-5 cells, luminescence, normalized: DMSO 0%, 10 µM staurosporine 100%; series mostly up to 91.7 µM. The gist of the method: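 Apoptosis readout in MRC-5 cells: luciferase light generated after caspase 3/7 cleaves a peptide-aminoluciferin substrate, measured post 16 hr compound incubation at 37 °C.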
Assay [15] can be described thus: Cellular Toxicity (caspase-3) Mesangial (AID 660).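 Also: cells exposed to compound for 16 h before the caspase read.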 The note with it: mesangial cells, normalized: DMSO 0%, 100 µM tamoxifen 100%; series mostly up to 91.7 µM. The gist of the method: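 AC50 values come from Hill-equation fits of caspase 3/7 activation, measured as Caspase-Glo luminescence in human glomerular mesangial cells exposed to compound for 16 h at 37 °C; 100% set by 100 uM tamoxifen.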

Assay [16] can be described thus: Cellular Toxicity (caspase-3) Hek293 (AID 664).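 Also: cells exposed to compound for 16 h at 37 °C before readout.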 The note with it: HEK293 caspase-3 activation, DMSO = 0%, 100 µM tamoxifen = 100%; series mostly up to 92.2 µM. The gist of the method:
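Apoptosis readout: Caspase-Glo 3/7 signal in human HEK293 cells following 16-hour compound incubation. Responses scaled between DMSO baseline and 100 uM tamoxifen.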

A short description of assay [17]: Cellular Toxicity (caspase-3) Renal Proximal Tubule (AID 667).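 Also: cells exposed to compound for 16 hours at 37 °C before detection.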 The note with it: renal proximal tubule cells, primary cells freshly taken from rat, solvent-only wells 0%, staurosporine 100%; series mostly up to 91.7 µM. The method, boiled down: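 In qHTS format, rat primary proximal tubule cells seeded at 1000 per well are exposed to compounds for 16 hours at 37 °C. An increase in Caspase-Glo 3/7 luminescence indicates caspase activation.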

Assay [18] is described as follows: qHTS Assay for Identification of Small Molecule Inducers of Hypoxia Response (AID 2120; active = well fitted curve in the direction sought with a large enough effect in the signal ratio, with a control signal flat, not every such curve was filed as active; the % refers to the signal ratio; also: 0% is about no effect). The note with it: hypoxia response reporter cells, beta-lactamase ratio readout; series mostly up to 104 µM. The method, boiled down:
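HRE-bla ME-180, 2500 cells/well, 0.5% dialyzed FBS medium; cpd titration, 17 h 37 degrees C; CCF4 2.5 h RT; Ex 405, Em 460/530 ratio -> %Activity, AC50.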

Assay [19] is described as follows: qHTS assay for small molecule antagonists of retinoid X receptor alpha signaling (AID 588546).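 Also: cells stimulated with 9-cis-retinoic acid as agonist; % is scaled to controls: 0 for no effect and ±100 for the full control effect.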 The note with it: HEK293T RXRa-UAS-bla, beta-lactamase ratio, antagonist mode; measured here: W530 green channel, cytotoxicity proxy. The method, boiled down:
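Beta-lactamase reporter inhibition, read as CCF4 fluorescence ratio (ex 405, em 460/530 nm) after 2 h at RT. HEK293T UAS-bla cells, 2500/well, were stimulated with 9-cis-RA at 500 or 100 nM final alongside test compound for 18 h at 37 C.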

Assay [20] addresses Peroxisome proliferator-activated receptor alpha (Homo sapiens) (UniProt Q07869). In words: qHTS assay for small molecule agonists of the peroxisome proliferator-activated receptor alpha (PPARalpha) signaling pathway (AID 651778). Also: % of control where 0% means no effect. The note with it: PathHunter PPARalpha complementation, chemiluminescence, 6 h; max response: stronger effect = higher value. The method, boiled down:
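Cells plated at 2,000/well and held overnight at 37 C, 5% CO2, then compound added by pin tool for 6 hr; after PathHunter detection reagent and 60 min at room temperature, chemiluminescence from enzyme complementation was read.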

Sequence of Peroxisome proliferator-activated receptor alpha (Homo sapiens) (Q07869 whole entry, looked up): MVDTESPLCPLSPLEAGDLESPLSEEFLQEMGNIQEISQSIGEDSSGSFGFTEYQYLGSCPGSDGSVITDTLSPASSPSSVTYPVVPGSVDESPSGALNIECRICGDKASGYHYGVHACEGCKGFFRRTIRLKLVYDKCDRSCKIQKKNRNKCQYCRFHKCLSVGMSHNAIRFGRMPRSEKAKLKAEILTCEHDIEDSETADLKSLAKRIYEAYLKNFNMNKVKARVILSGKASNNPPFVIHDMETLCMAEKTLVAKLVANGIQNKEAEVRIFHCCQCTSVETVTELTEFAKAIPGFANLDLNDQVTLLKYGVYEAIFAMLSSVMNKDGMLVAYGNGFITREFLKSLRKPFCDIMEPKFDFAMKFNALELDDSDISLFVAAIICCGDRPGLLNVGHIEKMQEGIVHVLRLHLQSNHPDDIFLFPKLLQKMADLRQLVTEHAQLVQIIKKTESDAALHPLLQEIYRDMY

With `c1ccc2c(c1)[nH]c1ccccc12`, the Potency in assay [1], in [2], in [3], in [4], in assay [5] and in [6] was > 92 µM (inactive) throughout. For the same molecule, the Potency result in [7], in [8] and in assay [9] was “inactive” in each case. Besides, the activity change, negative = cytotoxicity in assay [10] is -7.62% (inactive). The call in assay [11], in assay [12], in assay [13], in assay [14], in assay [15] and in assay [16] was inactive. Also, the outcome in assay [17] and in assay [18] was inactive. The max response is -0.129% and 3.48% in assay [19]; 5.12% (inactive) and 0.259% (inactive) in assay [20].

As for `S=C1NC=NC2N=CNC12` (stereo not given), the Potency in assay [1] is 0.22 µM (active); in [2], 0.128 µM (active); in [3], 1.03 µM (active); in assay [4], 1.23 µM (active); in [5], > 92 µM (inactive); in assay [6], 0.237 µM (active). Moreover, the Potency in [8] was 3.98 µM (active); in assay [9] it was 0.158 µM (active); in assay [10], 0.501 µM (active). Moreover, the Potency entry in assay [7] was “inactive”. Also, the molecule was classed as inactive in assay [11], in [12], in assay [13], in [14], in assay [15] and in [16]. In addition, the molecule was called inactive in assay [17] and in assay [18]. Moreover, the figures for the max response in assay [19] and in [20] were 4.27% and -7.07% (inactive), respectively.

Turning to `CC(C)=CCCC(C)CCO` (stereo not given), the Potency in assay [1], in assay [2], in [3], in [4], in assay [5] and in [6] was > 92 µM (inactive) in each case. Further, the Potency result in assay [7], in assay [8] and in assay [9] was “inactive” in each case. Moreover, in [10], the activity change, negative = cytotoxicity is 5.35% (inactive). In addition, the call in assay [11], in assay [12], in assay [13], in [14], in assay [15] and in [16] was inactive. Also, the outcome in [17] and in assay [18] was inactive. For the same molecule, the max response in assay [19] is -7.35% and -8.91%; in [20], -8.23% (inactive) and 0.206% (inactive).

On to `CCCCCCCCCCCCCCC1CO1` (stereo not given), for which the Potency in [1], in [2], in [3], in assay [4], in [5] and in [6] was > 92 µM (inactive) in each case. Also, the Potency result in assay [7], in [8] and in assay [9] was “inactive” throughout. Besides, the activity change, negative = cytotoxicity in [10] was 2.08% (inactive). In addition, the molecule was called inactive in [11], in [12], in assay [13], in [14], in assay [15] and in [16]. Also, the molecule was called inactive in assay [17] and in [18]. Besides, the max response in [19] is -4.45% and -4.75%; in assay [20] it was -0.26% (inactive) and -1.17% (inactive).

With `CCCCOCCO`, the Potency in assay [1], in assay [2], in assay [3], in [4], in [5] and in [6] was > 92 µM (inactive) throughout. Also, the Potency entry in assay [7], in [8] and in assay [9] was “inactive” in each case. Further, the activity change, negative = cytotoxicity in [10] is 1.27% (inactive) and 8.74% (inactive). Moreover, the call in assay [11], in [12], in assay [13], in assay [14], in assay [15] and in assay [16] was inactive. The outcome in assay [17] and in assay [18] was inactive. Also, the max response in [19] was -0.95% and -3.08% and -12.9%; in assay [20], -6.41% (inactive) and -1.42% (inactive) and -1.76% (inactive).

The values are drawn from PubChem BioAssay (NCATS).
